In PubChem BioAssay:
Activity calls are given as the source filed them. No stated cut-off is given here; in the data, active means inhibition above about 80%; inactive means the rest.

assay: human astrocyte viability loss, single and combined drugs, cytotoxicity control for chromothriptic childhood tumor combination screen, cell-based, BGB or cisplatin IC20 combos (AID 1671460); conditions: Human astrocytes, drug combinations, at 0.5 µM, stronger effect = higher value;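 further: cells exposed to compounds for 96 hours before viability readout; 0% = vehicle and 100% = killing control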

Q: With O=c1cc(-c2cccc3c2Sc2ccccc2S3)oc(N2CCOCC2)c1 as the compound, how does the inhibition read?
A: Its inhibition is -40.3% (inactive).

Q: With CCc1c2c(nc3ccc(O)cc13)-c1cc3c(c(=O)n1C2)COC(=O)[C@]3(O)CC as the compound, how does the inhibition read?
A: The inhibition was 90.1% (active).

Q: For O=c1[nH]c(-c2ccc(C(F)(F)F)cc2)nc2c1CSCC2, which inhibition is on record?
A: The inhibition was -1.27% (inactive).

same assay, conditions: Human astrocytes, drug combinations, measured here: combo with BGB IC20, at 0.5 µM, stronger effect = higher value

Q: With O=c1cc(-c2cccc3c2Sc2ccccc2S3)oc(N2CCOCC2)c1 as the compound, how does the inhibition read?
A: The inhibition was -56.7%.

Q: With CCc1c2c(nc3ccc(O)cc13)-c1cc3c(c(=O)n1C2)COC(=O)[C@]3(O)CC as the compound, how does the inhibition read?
A: Its inhibition is 94.5%.

Q: For O=c1[nH]c(-c2ccc(C(F)(F)F)cc2)nc2c1CSCC2, which inhibition is on record?
A: Its inhibition is 0.645%.

same assay, conditions: Human astrocytes, drug combinations, measured here: combo with cisplatin IC20, at 0.5 µM, stronger effect = higher value

Q: For O=c1cc(-c2cccc3c2Sc2ccccc2S3)oc(N2CCOCC2)c1, which inhibition is on record?
A: The inhibition was -32.4%.

Q: With CCc1c2c(nc3ccc(O)cc13)-c1cc3c(c(=O)n1C2)COC(=O)[C@]3(O)CC as the compound, how does the inhibition read?
A: Its inhibition is 87%.

Q: With O=c1[nH]c(-c2ccc(C(F)(F)F)cc2)nc2c1CSCC2 as the compound, how does the inhibition read?
A: Its inhibition is -5.26%.

assay: growth inhibition of BT084 medulloblastoma cells, cell-based, ICGC_MB145, cisplatin and BGB IC40 combos (AID 1671461); conditions: drug combinations, at 0.5 µM, stronger effect = higher value;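 further: cells exposed to drugs for 96 hours; 0% = vehicle DMSO and 100% = high DMSO full killing control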

Q: For O=c1cc(-c2cccc3c2Sc2ccccc2S3)oc(N2CCOCC2)c1, which inhibition is on record?
A: The inhibition was -24.9% (inactive).

Q: Which inhibition does the source give for CCc1c2c(nc3ccc(O)cc13)-c1cc3c(c(=O)n1C2)COC(=O)[C@]3(O)CC here?
A: The inhibition was 5.49% (inactive).

Q: With O=c1[nH]c(-c2ccc(C(F)(F)F)cc2)nc2c1CSCC2 as the compound, how does the inhibition read?
A: Its inhibition is -4.59% (inactive).

same assay, conditions: drug combinations, cisplatin combination, at 0.5 µM, stronger effect = higher value

Q: For O=c1cc(-c2cccc3c2Sc2ccccc2S3)oc(N2CCOCC2)c1, which inhibition is on record?
A: Its inhibition is -8.73%.

Q: With CCc1c2c(nc3ccc(O)cc13)-c1cc3c(c(=O)n1C2)COC(=O)[C@]3(O)CC as the compound, how does the inhibition read?
A: The inhibition was 45.3%.

Q: With O=c1[nH]c(-c2ccc(C(F)(F)F)cc2)nc2c1CSCC2 as the compound, how does the inhibition read?
A: Its inhibition is -17.6%.

same assay, conditions: drug combinations, cisplatin combination, at 5 µM, stronger effect = higher value

Q: With O=c1cc(-c2cccc3c2Sc2ccccc2S3)oc(N2CCOCC2)c1 as the compound, how does the inhibition read?
A: The inhibition was -21.4%.

Q: With CCc1c2c(nc3ccc(O)cc13)-c1cc3c(c(=O)n1C2)COC(=O)[C@]3(O)CC as the compound, how does the inhibition read?
A: The inhibition was 33.9%.

Q: For O=c1[nH]c(-c2ccc(C(F)(F)F)cc2)nc2c1CSCC2, which inhibition is on record?
A: The inhibition was -12.8%.

same assay, conditions: drug combinations, measured here: BGB IC40 combination 0.05 uM, at 0.05 µM, stronger effect = higher value

Q: With O=c1cc(-c2cccc3c2Sc2ccccc2S3)oc(N2CCOCC2)c1 as the compound, how does the inhibition read?
A: Its inhibition is -12.1%.

Q: With CCc1c2c(nc3ccc(O)cc13)-c1cc3c(c(=O)n1C2)COC(=O)[C@]3(O)CC as the compound, how does the inhibition read?
A: The inhibition was -2.99%.

Q: With O=c1[nH]c(-c2ccc(C(F)(F)F)cc2)nc2c1CSCC2 as the compound, how does the inhibition read?
A: Its inhibition is 7.96%.

same assay, conditions: drug combinations, single agent, at 5 µM, stronger effect = higher value

Q: With O=c1cc(-c2cccc3c2Sc2ccccc2S3)oc(N2CCOCC2)c1 as the compound, how does the inhibition read?
A: The inhibition was -39.1%.

Q: With CCc1c2c(nc3ccc(O)cc13)-c1cc3c(c(=O)n1C2)COC(=O)[C@]3(O)CC as the compound, how does the inhibition read?
A: Its inhibition is 52.7%.

Q: Which inhibition does the source give for O=c1[nH]c(-c2ccc(C(F)(F)F)cc2)nc2c1CSCC2 here?
A: The inhibition was -20.3%.

assay: growth inhibition of RCMB18 medulloblastoma cells, cell-based, cisplatin and BGB IC40 combos (AID 1671462); conditions: at 0.5 µM, stronger effect = higher value;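 further: cells exposed to compound for four days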

Q: With O=c1cc(-c2cccc3c2Sc2ccccc2S3)oc(N2CCOCC2)c1 as the compound, how does the inhibition read?
A: The inhibition was -11.1% (inactive).

Q: Which inhibition does the source give for CCc1c2c(nc3ccc(O)cc13)-c1cc3c(c(=O)n1C2)COC(=O)[C@]3(O)CC here?
A: The inhibition was 30.1% (inactive).

Q: With O=c1[nH]c(-c2ccc(C(F)(F)F)cc2)nc2c1CSCC2 as the compound, how does the inhibition read?
A: Its inhibition is -18.1% (inactive).

same assay, conditions: cisplatin combo, at 5 µM, stronger effect = higher value

Q: Which inhibition does the source give for O=c1cc(-c2cccc3c2Sc2ccccc2S3)oc(N2CCOCC2)c1 here?
A: Its inhibition is 5.15%.

Q: With CCc1c2c(nc3ccc(O)cc13)-c1cc3c(c(=O)n1C2)COC(=O)[C@]3(O)CC as the compound, how does the inhibition read?
A: The inhibition was 67.1%.

Q: With O=c1[nH]c(-c2ccc(C(F)(F)F)cc2)nc2c1CSCC2 as the compound, how does the inhibition read?
A: Its inhibition is -47.8%.

same assay, conditions: measured here: BGB IC40 combination, at 0.05 µM, stronger effect = higher value

Q: Which inhibition does the source give for O=c1cc(-c2cccc3c2Sc2ccccc2S3)oc(N2CCOCC2)c1 here?
A: The inhibition was -26.8%.

Q: With CCc1c2c(nc3ccc(O)cc13)-c1cc3c(c(=O)n1C2)COC(=O)[C@]3(O)CC as the compound, how does the inhibition read?
A: Its inhibition is -24.6%.

Q: Which inhibition does the source give for O=c1[nH]c(-c2ccc(C(F)(F)F)cc2)nc2c1CSCC2 here?
A: The inhibition was -24.5%.

same assay, conditions: measured here: combination with cisplatin, at 0.5 µM, stronger effect = higher value

Q: Which inhibition does the source give for O=c1cc(-c2cccc3c2Sc2ccccc2S3)oc(N2CCOCC2)c1 here?
A: The inhibition was -2.95%.

Q: For CCc1c2c(nc3ccc(O)cc13)-c1cc3c(c(=O)n1C2)COC(=O)[C@]3(O)CC, which inhibition is on record?
A: The inhibition was 61.9%.

Q: For O=c1[nH]c(-c2ccc(C(F)(F)F)cc2)nc2c1CSCC2, which inhibition is on record?
A: Its inhibition is -29.6%.

same assay, conditions: single agent, at 5 µM, stronger effect = higher value

Q: With O=c1cc(-c2cccc3c2Sc2ccccc2S3)oc(N2CCOCC2)c1 as the compound, how does the inhibition read?
A: The inhibition was -8.05%.

Q: Which inhibition does the source give for CCc1c2c(nc3ccc(O)cc13)-c1cc3c(c(=O)n1C2)COC(=O)[C@]3(O)CC here?
A: Its inhibition is 62.2%.

Q: With O=c1[nH]c(-c2ccc(C(F)(F)F)cc2)nc2c1CSCC2 as the compound, how does the inhibition read?
A: Its inhibition is 13.3%.

assay: growth inhibition of CRL1545 osteosarcoma cells, cell-based, cisplatin and BGB IC20 combos (AID 1671464); conditions: at 0.5 µM, stronger effect = higher value;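 further: cells exposed to compound for 96 hours before readout; 0% = vehicle DMSO and 100% = high DMSO killing control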

Q: Which inhibition does the source give for O=c1cc(-c2cccc3c2Sc2ccccc2S3)oc(N2CCOCC2)c1 here?
A: The inhibition was -32.7% (inactive).

Q: With CCc1c2c(nc3ccc(O)cc13)-c1cc3c(c(=O)n1C2)COC(=O)[C@]3(O)CC as the compound, how does the inhibition read?
A: Its inhibition is 93.7% (active).

Q: With O=c1[nH]c(-c2ccc(C(F)(F)F)cc2)nc2c1CSCC2 as the compound, how does the inhibition read?
A: The inhibition was -34.9% (inactive).

same assay, conditions: measured here: with BGB IC20 combination, at 0.5 µM, stronger effect = higher value

Q: For O=c1cc(-c2cccc3c2Sc2ccccc2S3)oc(N2CCOCC2)c1, which inhibition is on record?
A: The inhibition was -8.28%.

Q: With CCc1c2c(nc3ccc(O)cc13)-c1cc3c(c(=O)n1C2)COC(=O)[C@]3(O)CC as the compound, how does the inhibition read?
A: Its inhibition is 98.1%.

Q: For O=c1[nH]c(-c2ccc(C(F)(F)F)cc2)nc2c1CSCC2, which inhibition is on record?
A: The inhibition was -20.3%.

same assay, conditions: measured here: with cisplatin IC20 combination, at 0.5 µM, stronger effect = higher value

Q: With O=c1cc(-c2cccc3c2Sc2ccccc2S3)oc(N2CCOCC2)c1 as the compound, how does the inhibition read?
A: The inhibition was -48.2%.

Q: With CCc1c2c(nc3ccc(O)cc13)-c1cc3c(c(=O)n1C2)COC(=O)[C@]3(O)CC as the compound, how does the inhibition read?
A: Its inhibition is 91.2%.

Q: Which inhibition does the source give for O=c1[nH]c(-c2ccc(C(F)(F)F)cc2)nc2c1CSCC2 here?
A: The inhibition was -44.5%.

same assay, conditions: single agent, at 0.05 µM, stronger effect = higher value

Q: Which inhibition does the source give for O=c1cc(-c2cccc3c2Sc2ccccc2S3)oc(N2CCOCC2)c1 here?
A: Its inhibition is -20.3%.

Q: With CCc1c2c(nc3ccc(O)cc13)-c1cc3c(c(=O)n1C2)COC(=O)[C@]3(O)CC as the compound, how does the inhibition read?
A: Its inhibition is 16.8%.

Q: With O=c1[nH]c(-c2ccc(C(F)(F)F)cc2)nc2c1CSCC2 as the compound, how does the inhibition read?
A: Its inhibition is -54.3%.
